Experimental findings from PubChem BioAssay (NCATS) are described below.

Records with an inconclusive call do not appear. Calls of active or inactive are those of the source. Calls come from the whole dose curve; as a rule, active = well fitted inhibition curve with a large enough effect; inconclusive = small, poorly fitted or top-dose-only effect; inactive = no such curve, though single readings can be large or run the other way.
% is set by controls: 0 for no effect and ±100 for the full control effect; potency is the fitted concentration of half-maximal effect.

The first assay relates to Zika virus NS2B-NS3 protease (unlinked complex). The assay is described as follows: Primary screen GU Rhodamine qHTS for Zika virus inhibitors: Unlinked NS2B-NS3 protease assay (AID 1347159). Note: nearly all actives have a fitted effect of over 60% in size. The following applies: Recombinant ZIKV NS2B-NS3 protease, Rhodamine110 substrate fluorescence; series mostly up to 107 µM; activity change, negative = inhibition: at the top concentration. An outline of the steps:
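Percent inhibition derives from the 15-min fluorescence change (ex 480, em 540 nm), normalized to no-enzyme and no-inhibitor wells. Reactions contained 25 nM NS2B-NS3 complex and 1.5 microM substrate in 10 mM Tris-HCl pH 8.0.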
On to `N#CC1C(=O)Nc2scc(-c3ccc(-c4ccccc4O)cc3)c2C1=O` (centres undefined), for which the Potency was 2.51 µM (active). Same read-out and setting: next, `NCc1ccc(OCCCc2sc(-c3ccc4c(c3)/C(=N/Nc3nc5ccccc5s3)CCC4)nc2C(=O)O)cc1`: 39.8 µM (active).

Regarding `CC(CO[C@@H]1O[C@H](COC(=O)/C=C/c2ccc(O)c(O)c2)[C@@H](O)[C@H](O)[C@H]1O)C1(O)COC(=O)C1` (some centres undefined), the “activity change, negative = inhibition” value is -17.9% [at 57.1 µM] (inactive).

For the molecule `C/C=C(/C)C(=O)O[C@H]1C=C(C)C[C@H](OC(=O)c2ccc(O)cc2)C2[C@](O)(C(C)C)CC[C@@]21C` (some centres undefined), the “activity change, negative = inhibition” value was 8.86% [at 32.5 µM] (inactive). In the case of `COc1cc(/C=C/C(=O)OC2CC(OC(C)=O)C(OC(C)=O)C3C2CCC2C(=O)OC(c4ccoc4)CC23C)ccc1O[C@@H]1O[C@H](CO)[C@@H](O)[C@H](O)[C@H]1O` (some centres undefined), the “activity change, negative = inhibition” value is -18.8% [at 32.5 µM] (inactive).

Take `CC(=O)c1c(C)cc(O)cc1O[C@@H]1O[C@H](CO)[C@@H](O)[C@H](O)[C@H]1O`: the “activity change, negative = inhibition” value is 18.5% (inactive). As for `Cc1ccc2c(c1)C=Cc1cc(C)ccc1C2c1cn(Cc2ccc(C(=O)Nc3nn[nH]n3)o2)c(=O)[nH]c1=S`, the Potency was 3.16 µM (active).

As for `CC1(C)CCC(C)(C)c2cc3c(cc21)Sc1ccccc1N=C3c1ccc(C(=O)O)cc1`, the Potency is 2.51 µM (active). With `CC1OC(OC2C(O)C(C(=O)O)OC(OC3CCC4(C)C(CCC5(C)C4C=CC4=C6CC(C)(C)CC(O)C6(C)CCC45C)C3(C)C)C2OC2OCC(O)C(O)C2O)C(O)C(O)C1O` (centres undefined), the Potency was 3.55 µM (active). Same read-out and setting: next, `O=C(O)c1cc(O)c2cccc(O)c2c1O[C@@H]1O[C@H](CO)[C@@H](O)[C@H](O)[C@H]1O`: 10 µM (active).

`CC1C/C=C/C=C\CCCCC(O)C/C=C/C(=O)O1` (centres undefined): the Potency is 17.8 µM (active). `O=C(O[C@@H]1O[C@H](CO)[C@@H](O)[C@H](O)[C@H]1O)c1c(O)cc(O)cc1/C=C/c1ccccc1`: the “activity change, negative = inhibition” value is 3.68% [at 57.1 µM] (inactive).

Regarding `CCOc1c2c(c(OCC)c3ccccc13)C(=O)N(c1ccc(CC(=O)NS(=O)(=O)c3ccccc3)cc1)C2`, the Potency is 3.98 µM (active).

The next assay has as its system Zika virus NS2B-NS3 protease (linked construct). The assay is described as follows: Primary screen NINDS Rhodamine qHTS for Zika virus inhibitors (AID 1347160). Note: nearly all actives have a fitted effect of over 55% in size. The settings on record: purified NS2B-NS3 protease, Rhodamine110 substrate fluorescence; series mostly up to 57.1 µM; activity change, negative = inhibition: at the top concentration. An outline of the steps:
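In 10 mM Tris-HCl pH 8.0 containing 0.01% Tween 20, linked NS2B-NS3 protease (25 nM final) is exposed to test compounds for 15 min. Cleavage of 1.5 microM Rhodamine110 substrate is tracked by fluorescence over 15 min.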
For the molecule `CCOc1ccc(-c2ccc(Cn3c(CC(C)(C)C(=O)O)c(SC(C)(C)C)c4cc(OCc5ccc(C)cn5)ccc43)cc2)cn1`, the Potency is 3.16 µM (active). On to `OC[C@H]1O[C@@H](Oc2ccc(O)c3cccc(O)c23)[C@H](O)[C@@H](O)[C@@H]1O`, for which the “activity change, negative = inhibition” value was -18.3% [at 33.1 µM] (inactive). Consider `COc1cccc(-n2nc(C(=O)O)cc2-c2ccc(C3CCCCC3)c(Cl)c2)c1`, for which the Potency was 2.51 µM (active). In the case of `C=C1CC23CCC4[C@@](C)(CCC[C@@]4(C)C(=O)O)C2CCC1C3` (some centres undefined), the “activity change, negative = inhibition” value was -18.9% (inactive). On to `O=C(O)c1ccc(CCCc2ccc(OCCc3ccc(F)cc3)cc2)o1`, for which the Potency is 3.98 µM (active). The same measure, in the same setting: next, `O=C(/C=C/c1c(C(=O)O)[nH]c2cc(Cl)cc(Cl)c12)Nc1ccccc1`: 3.16 µM (active). Turning to `CC12CCC3C(C)(C)C(O)CCC3(C)C1Cc1c(oc(C(=O)O)cc1=O)O2` (centres undefined), the “outcome” value is “inactive [at 33.1 µM]”. In the case of `O=C(O)c1cnn(-c2nc3cc(OC(F)(F)F)c(Cl)cc3[nH]2)c1`, the Potency was 2 µM (active). With `Cc1nn(C)c(COc2ccc(N3CCN(S(=O)(=O)N(C)C)CC3)cc2)c1-c1cccc2c(CCCOc3cccc4ccccc34)c(C(=O)O)n(CCN3CCOCC3)c12`, the “activity change, negative = inhibition” value was -23.7% (inactive). As to `CC(=O)O[C@@H]1C[C@]2(C)[C@@]3(CCC4[C@@]5(C)CC[C@H](O[C@@H]6O[C@H](C(=O)O)[C@@H](O)[C@H](O[C@@H]7O[C@H](CO)[C@H](O)[C@H](O)[C@H]7O[C@@H]7O[C@@H](C)[C@H](O)[C@@H](O)[C@H]7O[C@@H]7OC[C@](O)(CO)[C@H]7O)[C@H]6O[C@@H]6O[C@H](CO)[C@H](O)[C@H](O)[C@H]6O)C(C)(C)C5CC[C@]42C)O[C@@H](O)[C@]12C3CC(C)(C)[C@@H](OC(=O)/C=C/c1ccc(O)c(O)c1)[C@@H]2OC(=O)/C=C/c1ccccc1` (some centres undefined), the Potency is 2.46 µM (active). On the same count and under the same terms, next, `CC(C)c1cc2c(c(O)c1O[C@@H]1O[C@H](CO)[C@@H](O)[C@H](O)[C@H]1O)CC1(O)CCC(O)C(C)(C)C1CC2` (some centres undefined): 7.94 µM (active); `N#CC1C(=O)Nc2scc(-c3ccc(-c4ccccc4O)cc3)c2C1=O` (centres undefined): 3.16 µM (active).

Take `NCc1ccc(OCCCc2sc(-c3ccc4c(c3)/C(=N/Nc3nc5ccccc5s3)CCC4)nc2C(=O)O)cc1`: the molecule was classed as inactive.

For `CC1(C)CCC(C)(C)c2cc3c(cc21)Sc1ccccc1N=C3c1ccc(C(=O)O)cc1`, the Potency was 2.24 µM (active). Still for that read-out and setting: in the case of `O=C(O)c1cc(O)c2cccc(O)c2c1O[C@@H]1O[C@H](CO)[C@@H](O)[C@H](O)[C@H]1O` it was 5.01 µM (active).

Consider `CCOc1c2c(c(OCC)c3ccccc13)C(=O)N(c1ccc(CC(=O)NS(=O)(=O)c3ccccc3)cc1)C2`, for which the Potency is 8.91 µM (active).
